# Reference: article PMC7862700, “An all-to-all approach to the identification of sequence-specific readers for epigenetic DNA modifications on cytosine”
# Experiments:
# Assay in all cases: DAPPL (digital affinity profiling via proximity ligation, sequencing); 10 mM Tris-HCl pH 7.5, 50 mM NaCl, 1 mM DTT, 4% glycerol, room temperature, 30 min; GST-TFs on glutathione beads, 16-mer random dsDNA library, 0.1% formaldehyde crosslink after washing; high values mean tight binding
# Conditions in all cases: protein: recombinant; tags: N-terminal GST; dsDNA, one strand shown
# [1] = target: T1, FLI1 (Homo sapiens, UniProt Q01543 1-452)
# T1 sequence: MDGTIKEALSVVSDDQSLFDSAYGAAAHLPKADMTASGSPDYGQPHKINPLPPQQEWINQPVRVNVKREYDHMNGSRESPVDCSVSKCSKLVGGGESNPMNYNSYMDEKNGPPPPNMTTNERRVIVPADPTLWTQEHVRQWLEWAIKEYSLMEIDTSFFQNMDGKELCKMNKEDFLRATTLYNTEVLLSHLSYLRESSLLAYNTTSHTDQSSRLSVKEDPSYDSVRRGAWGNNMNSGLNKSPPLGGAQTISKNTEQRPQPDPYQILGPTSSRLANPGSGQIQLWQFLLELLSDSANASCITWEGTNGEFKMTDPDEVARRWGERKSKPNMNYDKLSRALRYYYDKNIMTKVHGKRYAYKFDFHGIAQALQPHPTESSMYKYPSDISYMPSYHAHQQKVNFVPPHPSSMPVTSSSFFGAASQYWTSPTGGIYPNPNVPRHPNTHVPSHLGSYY
# In short: (§1)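 Pools were built from human transcription factors expressed in yeast as GST fusions, captured on glutathione beads and DNA-barcoded, along with a tag-only sample. Incubation with 200 nmole of a 16-mer random double-stranded DNA library lasted 30 min at room temperature in Tris/NaCl/DTT/glycerol buffer, and was followed by washing, 0.1% formaldehyde crosslinking, proximity ligation, PCR amplification and Illumina NextSeq500 sequencing. Binding signal is the quotient of each hexamer's read frequency for a factor and its frequency for the tag-only sample.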
# [2] = target: T2, ELK1 (Homo sapiens, UniProt P19419 1-428)
# T2 sequence: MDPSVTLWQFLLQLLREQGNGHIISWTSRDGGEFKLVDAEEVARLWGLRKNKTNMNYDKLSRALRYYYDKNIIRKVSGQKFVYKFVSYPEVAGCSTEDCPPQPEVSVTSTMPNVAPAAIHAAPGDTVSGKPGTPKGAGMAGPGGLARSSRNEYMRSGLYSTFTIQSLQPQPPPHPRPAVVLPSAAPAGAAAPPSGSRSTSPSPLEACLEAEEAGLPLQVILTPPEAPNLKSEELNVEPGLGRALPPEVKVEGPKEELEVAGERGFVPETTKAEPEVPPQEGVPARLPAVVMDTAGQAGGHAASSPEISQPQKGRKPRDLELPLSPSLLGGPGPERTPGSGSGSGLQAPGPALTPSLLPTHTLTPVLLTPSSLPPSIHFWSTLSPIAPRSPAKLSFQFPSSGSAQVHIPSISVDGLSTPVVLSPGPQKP
# In short: as §1
# [3] = target: T3, ERG (Homo sapiens, UniProt P11308 1-479)
# T3 sequence: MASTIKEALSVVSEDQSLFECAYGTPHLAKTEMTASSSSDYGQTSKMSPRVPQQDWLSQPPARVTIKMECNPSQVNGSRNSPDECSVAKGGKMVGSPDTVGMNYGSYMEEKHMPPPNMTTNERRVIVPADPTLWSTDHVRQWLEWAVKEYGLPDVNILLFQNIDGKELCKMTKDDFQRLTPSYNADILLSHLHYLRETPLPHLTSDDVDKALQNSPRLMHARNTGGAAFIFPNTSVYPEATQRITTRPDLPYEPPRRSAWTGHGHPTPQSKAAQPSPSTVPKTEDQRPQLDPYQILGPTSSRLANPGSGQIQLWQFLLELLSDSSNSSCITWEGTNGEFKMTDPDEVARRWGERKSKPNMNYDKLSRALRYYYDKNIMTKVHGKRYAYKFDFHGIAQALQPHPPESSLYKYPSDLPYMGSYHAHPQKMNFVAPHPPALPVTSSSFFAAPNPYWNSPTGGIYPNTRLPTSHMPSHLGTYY
# In short: as §1
# [4] = target: ELF1 (Homo sapiens, UniProt P32519 1-619)
# Chain of ELF1 (P32519 whole entry): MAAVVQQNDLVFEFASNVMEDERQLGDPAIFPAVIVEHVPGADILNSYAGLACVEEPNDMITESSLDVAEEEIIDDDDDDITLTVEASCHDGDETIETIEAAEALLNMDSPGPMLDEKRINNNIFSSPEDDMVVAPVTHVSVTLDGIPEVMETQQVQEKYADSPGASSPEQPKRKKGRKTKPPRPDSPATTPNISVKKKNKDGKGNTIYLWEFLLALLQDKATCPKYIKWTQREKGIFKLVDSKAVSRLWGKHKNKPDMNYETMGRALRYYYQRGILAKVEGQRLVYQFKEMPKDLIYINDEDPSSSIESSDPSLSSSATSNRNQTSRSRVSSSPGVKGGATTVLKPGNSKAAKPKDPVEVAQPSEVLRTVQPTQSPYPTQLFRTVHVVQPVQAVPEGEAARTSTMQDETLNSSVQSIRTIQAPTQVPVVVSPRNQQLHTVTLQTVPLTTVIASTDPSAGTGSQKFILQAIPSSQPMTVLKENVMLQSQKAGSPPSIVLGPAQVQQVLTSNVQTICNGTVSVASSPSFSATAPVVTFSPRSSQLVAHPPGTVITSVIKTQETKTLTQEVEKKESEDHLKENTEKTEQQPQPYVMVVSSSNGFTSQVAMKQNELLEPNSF
# In short: as §1
# [5] = target: T4, EHF (Homo sapiens, UniProt Q9NZC4 1-300)
# T4 sequence: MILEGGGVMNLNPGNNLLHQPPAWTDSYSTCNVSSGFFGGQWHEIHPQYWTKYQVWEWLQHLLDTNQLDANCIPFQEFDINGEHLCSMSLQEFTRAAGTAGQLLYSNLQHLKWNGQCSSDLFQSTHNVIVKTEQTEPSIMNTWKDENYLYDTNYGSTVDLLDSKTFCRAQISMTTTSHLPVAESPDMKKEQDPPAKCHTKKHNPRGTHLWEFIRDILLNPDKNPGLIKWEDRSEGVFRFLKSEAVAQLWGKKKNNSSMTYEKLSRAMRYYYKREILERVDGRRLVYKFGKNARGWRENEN
# In short: as §1
# [6] = target: SPIB (Homo sapiens, UniProt Q01892 1-262)
# Chain of SPIB (Q01892 whole entry): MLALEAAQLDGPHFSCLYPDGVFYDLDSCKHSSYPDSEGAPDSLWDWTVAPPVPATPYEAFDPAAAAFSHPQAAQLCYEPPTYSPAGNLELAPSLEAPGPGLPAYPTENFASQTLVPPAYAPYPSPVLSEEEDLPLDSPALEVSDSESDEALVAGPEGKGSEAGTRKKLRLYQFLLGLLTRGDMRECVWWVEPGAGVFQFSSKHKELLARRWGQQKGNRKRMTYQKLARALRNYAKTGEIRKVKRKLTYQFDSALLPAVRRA
# In short: as §1
# [7] = target: T5, FEV (Homo sapiens, UniProt Q99581 1-238)
# T5 sequence: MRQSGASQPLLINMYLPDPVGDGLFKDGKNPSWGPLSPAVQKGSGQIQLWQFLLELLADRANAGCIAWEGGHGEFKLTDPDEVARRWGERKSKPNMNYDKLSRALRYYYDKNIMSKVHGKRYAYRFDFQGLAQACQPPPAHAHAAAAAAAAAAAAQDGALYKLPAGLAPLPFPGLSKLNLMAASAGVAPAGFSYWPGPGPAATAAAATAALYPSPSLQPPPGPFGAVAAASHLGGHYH
# In short: as §1
# [8] = target: ETV5 (Homo sapiens, UniProt P41161 1-510)
# Chain of ETV5 (P41161 whole entry): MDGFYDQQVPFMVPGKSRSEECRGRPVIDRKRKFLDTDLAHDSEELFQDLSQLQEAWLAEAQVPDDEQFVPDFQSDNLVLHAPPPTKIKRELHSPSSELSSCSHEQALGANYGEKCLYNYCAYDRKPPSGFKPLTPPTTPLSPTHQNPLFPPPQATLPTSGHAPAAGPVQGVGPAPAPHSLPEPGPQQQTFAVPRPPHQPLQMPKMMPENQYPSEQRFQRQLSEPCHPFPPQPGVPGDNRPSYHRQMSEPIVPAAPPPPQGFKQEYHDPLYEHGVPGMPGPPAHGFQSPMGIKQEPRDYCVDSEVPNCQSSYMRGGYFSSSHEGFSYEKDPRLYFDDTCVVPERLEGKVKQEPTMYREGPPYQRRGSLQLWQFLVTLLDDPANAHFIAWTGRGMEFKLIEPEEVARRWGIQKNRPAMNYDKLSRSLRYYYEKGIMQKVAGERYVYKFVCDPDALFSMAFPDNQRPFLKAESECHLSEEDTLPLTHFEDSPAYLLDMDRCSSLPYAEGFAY
# In short: as §1
# [9] = target: ELF4 (Homo sapiens, UniProt Q99607 1-663)
# Chain of ELF4 (Q99607 whole entry): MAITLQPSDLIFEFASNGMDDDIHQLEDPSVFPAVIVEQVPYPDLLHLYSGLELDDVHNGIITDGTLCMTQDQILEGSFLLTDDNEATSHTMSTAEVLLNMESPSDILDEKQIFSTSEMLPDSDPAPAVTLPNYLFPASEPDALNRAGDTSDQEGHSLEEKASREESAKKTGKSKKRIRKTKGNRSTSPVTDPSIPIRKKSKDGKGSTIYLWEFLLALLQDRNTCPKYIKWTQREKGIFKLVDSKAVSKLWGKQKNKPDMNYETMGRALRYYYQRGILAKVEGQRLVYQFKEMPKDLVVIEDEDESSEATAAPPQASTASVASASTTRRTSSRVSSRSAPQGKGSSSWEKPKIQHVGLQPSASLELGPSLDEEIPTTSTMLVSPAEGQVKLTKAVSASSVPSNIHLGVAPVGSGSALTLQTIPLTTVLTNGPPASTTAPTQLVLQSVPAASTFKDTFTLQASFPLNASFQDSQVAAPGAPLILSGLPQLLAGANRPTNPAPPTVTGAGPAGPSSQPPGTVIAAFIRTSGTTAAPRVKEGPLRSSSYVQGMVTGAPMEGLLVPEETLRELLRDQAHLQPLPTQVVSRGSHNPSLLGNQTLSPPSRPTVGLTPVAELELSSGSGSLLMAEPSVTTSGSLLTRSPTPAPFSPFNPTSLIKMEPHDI
# In short: as §1
# [10] = target: T6, ETV2 (Homo sapiens, UniProt O00321 1-342)
# T6 sequence: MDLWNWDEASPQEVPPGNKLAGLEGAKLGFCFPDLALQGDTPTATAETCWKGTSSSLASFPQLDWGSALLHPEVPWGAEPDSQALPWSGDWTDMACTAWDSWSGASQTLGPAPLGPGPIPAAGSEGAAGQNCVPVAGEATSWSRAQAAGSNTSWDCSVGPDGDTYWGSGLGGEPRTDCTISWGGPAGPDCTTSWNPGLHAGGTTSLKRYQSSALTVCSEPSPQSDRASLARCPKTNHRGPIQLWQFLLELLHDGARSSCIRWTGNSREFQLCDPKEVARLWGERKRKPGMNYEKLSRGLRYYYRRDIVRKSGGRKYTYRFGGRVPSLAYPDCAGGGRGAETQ
# In short: as §1
# [11] = target: T7, ELF3 (Homo sapiens, UniProt P78545 1-371)
# T7 sequence: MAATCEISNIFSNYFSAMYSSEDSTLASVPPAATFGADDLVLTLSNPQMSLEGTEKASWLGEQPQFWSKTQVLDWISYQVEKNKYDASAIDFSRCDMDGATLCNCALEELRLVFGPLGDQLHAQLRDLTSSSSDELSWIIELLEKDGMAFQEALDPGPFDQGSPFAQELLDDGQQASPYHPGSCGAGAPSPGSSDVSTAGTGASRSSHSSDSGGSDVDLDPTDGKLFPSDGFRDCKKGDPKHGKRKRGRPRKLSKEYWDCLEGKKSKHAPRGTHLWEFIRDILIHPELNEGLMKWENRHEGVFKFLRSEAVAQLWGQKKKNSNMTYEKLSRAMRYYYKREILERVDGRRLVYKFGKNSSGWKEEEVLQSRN
# In short: as §1
# [12] = target: ETV1 (Homo sapiens, UniProt P50549 1-477)
# Chain of ETV1 (P50549 whole entry): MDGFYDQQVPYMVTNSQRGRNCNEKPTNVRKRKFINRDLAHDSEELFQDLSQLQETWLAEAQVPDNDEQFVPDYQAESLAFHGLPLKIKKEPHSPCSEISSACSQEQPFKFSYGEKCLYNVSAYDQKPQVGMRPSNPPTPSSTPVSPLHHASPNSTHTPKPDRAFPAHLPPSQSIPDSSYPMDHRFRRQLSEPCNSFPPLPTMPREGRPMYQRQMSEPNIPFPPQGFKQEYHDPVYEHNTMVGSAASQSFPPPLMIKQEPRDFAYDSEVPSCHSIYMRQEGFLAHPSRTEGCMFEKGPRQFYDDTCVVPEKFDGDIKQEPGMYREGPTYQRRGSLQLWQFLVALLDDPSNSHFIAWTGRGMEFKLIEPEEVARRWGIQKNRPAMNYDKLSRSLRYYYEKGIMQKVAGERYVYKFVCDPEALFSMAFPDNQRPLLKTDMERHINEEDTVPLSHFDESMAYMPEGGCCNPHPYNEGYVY
# In short: as §1
# [13] = target: T8, ERF (Homo sapiens, UniProt P50548 1-548)
# T8 sequence: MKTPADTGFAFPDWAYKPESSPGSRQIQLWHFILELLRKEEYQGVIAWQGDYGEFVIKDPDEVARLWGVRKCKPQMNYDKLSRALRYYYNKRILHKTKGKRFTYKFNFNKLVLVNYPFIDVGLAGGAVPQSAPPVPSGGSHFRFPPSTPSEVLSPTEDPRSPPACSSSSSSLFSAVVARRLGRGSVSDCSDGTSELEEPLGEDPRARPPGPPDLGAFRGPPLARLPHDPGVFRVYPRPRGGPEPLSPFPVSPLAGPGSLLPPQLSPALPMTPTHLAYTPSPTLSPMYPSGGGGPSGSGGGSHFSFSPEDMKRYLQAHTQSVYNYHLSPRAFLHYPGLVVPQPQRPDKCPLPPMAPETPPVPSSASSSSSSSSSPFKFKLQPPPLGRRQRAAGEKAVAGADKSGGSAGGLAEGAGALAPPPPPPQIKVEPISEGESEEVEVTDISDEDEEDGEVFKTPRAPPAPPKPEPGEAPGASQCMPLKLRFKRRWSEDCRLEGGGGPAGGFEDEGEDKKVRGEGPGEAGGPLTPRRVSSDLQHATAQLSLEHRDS
# In short: as §1
# [14] = target: T9, ETV3L (Homo sapiens, UniProt Q6ZN32 1-361)
# T9 sequence: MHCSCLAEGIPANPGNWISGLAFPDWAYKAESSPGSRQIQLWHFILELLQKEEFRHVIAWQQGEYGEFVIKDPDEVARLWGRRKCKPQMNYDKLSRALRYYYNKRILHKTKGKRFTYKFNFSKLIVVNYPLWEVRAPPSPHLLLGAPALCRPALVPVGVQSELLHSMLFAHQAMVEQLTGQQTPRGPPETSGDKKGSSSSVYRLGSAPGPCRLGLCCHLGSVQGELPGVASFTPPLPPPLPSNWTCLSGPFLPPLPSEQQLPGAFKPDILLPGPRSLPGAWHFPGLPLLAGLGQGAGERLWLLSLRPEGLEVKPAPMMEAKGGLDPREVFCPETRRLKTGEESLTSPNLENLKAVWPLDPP
# In short: as §1
# [15] = target: T10, ETS2 (Homo sapiens, UniProt P15036 1-469)
# T10 sequence: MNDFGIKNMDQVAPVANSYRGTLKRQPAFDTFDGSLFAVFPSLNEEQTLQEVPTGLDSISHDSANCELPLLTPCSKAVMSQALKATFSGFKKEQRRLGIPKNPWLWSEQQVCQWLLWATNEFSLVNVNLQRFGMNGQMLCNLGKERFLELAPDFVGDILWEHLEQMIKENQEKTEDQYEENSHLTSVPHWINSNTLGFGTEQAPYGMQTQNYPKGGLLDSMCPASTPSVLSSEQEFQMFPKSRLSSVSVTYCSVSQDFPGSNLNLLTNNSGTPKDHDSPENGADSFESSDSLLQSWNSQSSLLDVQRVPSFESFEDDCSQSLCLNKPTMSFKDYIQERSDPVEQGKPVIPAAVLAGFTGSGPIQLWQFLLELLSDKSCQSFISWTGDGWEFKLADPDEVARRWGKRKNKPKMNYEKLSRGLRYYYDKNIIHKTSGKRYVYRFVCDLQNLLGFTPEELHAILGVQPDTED
# In short: as §1
# [16] = target: T11, ETV3 (Homo sapiens, UniProt P41162-2 1-143)
# T11 sequence: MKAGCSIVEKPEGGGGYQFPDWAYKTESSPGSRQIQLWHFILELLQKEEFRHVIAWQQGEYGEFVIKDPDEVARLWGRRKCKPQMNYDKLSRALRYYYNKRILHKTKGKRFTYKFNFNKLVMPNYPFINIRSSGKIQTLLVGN
# In short: as §1
# [17] = target: ETV6 (Homo sapiens, UniProt P41212 1-452)
# Chain of ETV6 (P41212 whole entry): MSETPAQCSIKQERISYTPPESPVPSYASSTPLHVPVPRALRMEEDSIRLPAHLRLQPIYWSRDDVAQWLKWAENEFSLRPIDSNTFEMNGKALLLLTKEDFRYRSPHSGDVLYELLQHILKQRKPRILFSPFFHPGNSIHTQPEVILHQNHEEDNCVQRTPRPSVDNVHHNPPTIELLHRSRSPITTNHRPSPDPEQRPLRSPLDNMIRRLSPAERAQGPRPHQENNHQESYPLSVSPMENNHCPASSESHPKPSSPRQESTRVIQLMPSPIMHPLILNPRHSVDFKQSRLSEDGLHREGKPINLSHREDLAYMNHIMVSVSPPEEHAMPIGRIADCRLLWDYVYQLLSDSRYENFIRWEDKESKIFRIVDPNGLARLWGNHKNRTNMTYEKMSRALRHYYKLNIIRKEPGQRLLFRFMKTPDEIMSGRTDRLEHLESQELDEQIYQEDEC
# In short: as §1
sequence,measurement,setting,value
CAAGTT,binding signal,[1],"1.11 fold enrichment (6-mer frequency, TF over GST control)"
same,binding signal,[2],"1.06 fold enrichment (6-mer frequency, TF over GST control)"
same,binding signal,[3],"1.08 fold enrichment (6-mer frequency, TF over GST control)"
same,binding signal,[4],"1.06 fold enrichment (6-mer frequency, TF over GST control)"
same,binding signal,[5],"1.02 fold enrichment (6-mer frequency, TF over GST control)"
same,binding signal,[6],"1.1 fold enrichment (6-mer frequency, TF over GST control)"
same,binding signal,[7],"1.02 fold enrichment (6-mer frequency, TF over GST control)"
same,binding signal,[8],"1.08 fold enrichment (6-mer frequency, TF over GST control)"
same,binding signal,[9],"1.09 fold enrichment (6-mer frequency, TF over GST control)"
same,binding signal,[10],"1.03 fold enrichment (6-mer frequency, TF over GST control)"
same,binding signal,[11],"1.06 fold enrichment (6-mer frequency, TF over GST control)"
same,binding signal,[12],"1.05 fold enrichment (6-mer frequency, TF over GST control)"
same,binding signal,[13],"1.2 fold enrichment (6-mer frequency, TF over GST control)"
same,binding signal,[14],"1.1 fold enrichment (6-mer frequency, TF over GST control)"
same,binding signal,[15],"1.13 fold enrichment (6-mer frequency, TF over GST control)"
same,binding signal,[16],"1.16 fold enrichment (6-mer frequency, TF over GST control)"
same,binding signal,[17],"1.09 fold enrichment (6-mer frequency, TF over GST control)"
